From PubChem BioAssay (NCI)
Compounds without any hit were thinned out: in the full panel of roughly 83,000, 20% have a hit.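 Cells were grown in 96-well plates and exposed to the test compound at a single concentration for 48 hours; results are reported as percent growth, with values below 10 considered active.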 Active and inactive are the calls of the source.

tested on: NCI-H322M lung; assay: NCI-60 one-dose screen, 48 h (100 = growth as untreated, 0 = no growth, -100 = all killed); settings: 10 µM unless noted

Row | Structure (SMILES) | growth
1 | Fc1ccc(N/N=C/c2ccc(-n3cccn3)cc2)cc1 | 99.9% (inactive)
2 | COc1cc(F)c(-c2nc3c(C)cccc3n2Cc2c(F)cccc2F)c(F)c1 | 87.5% (inactive)
3 | Cc1nc(C)c(C)nc1C | 103% (inactive)
4 | Oc1ccc(CNNc2ccnc3c(O)cccc23)c2cccnc12 | 47.8% (inactive)
5 | N#Cc1ccc(N2Cc3cc(Cl)ccc3OC3=C2C(=O)N(Cc2ccccc2)C3=O)cc1 | 96.3% (inactive)
6 | CC(=O)OCC1SC(OC(C)=O)C(NC(=O)/C=C/CCl)C(OC(C)=O)C1OC(C)=O (centres undefined) | 109% (inactive)
7 | S=C(Nc1ccccc1)c1ccccn1 | 101% (inactive)
8 | COc1cc(C(C)c2ccc3c(ccn3C)c2)cc(OC)c1OC (centres undefined) | 42.8% (inactive)
9 | COc1cc(C2=NN(C(C)=O)C(c3cccc(Nc4ccnc5cc(C(F)(F)F)ccc45)c3)C2)cc(OC)c1OC (centres undefined) | 68.3% (inactive)
10 | CC(C)CSc1nc(Nc2ccccc2)c(C#N)c(-c2ccc(F)cc2)n1 | 27.9% (inactive)
11 | C[C@H]1[C@H](C)CC[C@]2(C(=O)OCCCC[P+](c3ccccc3)(c3ccccc3)c3ccccc3)CC[C@]3(C)C(=CC[C@@H]4[C@@]5(C)CC[C@H](OC(=O)C(Cl)Cl)C(C)(C)[C@@H]5CC[C@]43C)[C@H]12 | -10.6% (active)
12 | CC(/C=C/c1ccccc1)=N/NC(=O)c1ccncc1 | 99.7% (inactive)
13 | O=C(O)c1cn(C2CC2)c2cc(N3CCN(C(=O)CSc4nnc(-c5ccc(Cl)cc5)n4-c4ccccc4)CC3)c(F)cc2c1=O | 110% (inactive)
14 | C1=CC2=CC=C3C=CC=C4C(c5nc6c7ccccc7c7ccccc7c6[nH]5)=CC(=C1)C2C34 (centres undefined) | 90.9% (inactive)
